Measurements published in PubChem BioAssay (NCATS).
Results filed as inconclusive are left out. The source made the active and inactive calls. Calls come from the whole dose curve; as a rule, active = well fitted curve in the direction sought with a large enough effect; inconclusive = small, poorly fitted or top-dose-only effect, or another doubt; inactive = no such curve, though single readings can be large; an effect the other way counts as inactive or inconclusive.

Test: qHTS to identify inhibitors of the type 1 interferon - major histocompatibility complex class I in skeletal muscle: primary screen against the NCATS Mechanism Interrogation Plate v5.0 (MIPE) Libary (AID 1347411); note: nearly all actives have a fitted effect of over 65% in size; note: potency is the fitted concentration of half-maximal effect;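 for activity change, negative = inhibition: plate controls were vehicle for no effect and reference inhibitor for full effect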
Conditions: iHSKM cells + IFN-b, HiBiT-tagged MHC-I luminescence, 24 h; series mostly up to 45.8 µM; activity change, negative = inhibition: at the top concentration
In short: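 Cells were genome-edited human myoblasts carrying a HiBit tag on endogenous HLA-B. They were treated with IFN-beta (4.0 ng/ml) and titrated compounds (top 46 uM) for 24 hrs before lytic HiBiT detection.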

| Structure (SMILES) | activity change, negative = inhibition | Potency |
| --- | --- | --- |
| O=S(=O)(c1cccc2c(I)cccc12)N1CCCNCC1 | 11.5% (inactive) | – |
| O=C(O)[C@H](CC(=O)N1C[C@H]2CCCC[C@H]2C1)Cc1ccccc1 | -1.62% (inactive) | – |
| COc1ccc(/C=C/C(=O)Nc2ccccc2C(=O)O)cc1OC | -16.3% (inactive) | – |
| Oc1cc(O)cc(/C=C/c2ccc(O)c(O)c2)c1 | -25.9% (inactive) | – |
| CCOC(=O)N1CCN(/[N+]([O-])=N/Oc2ccc([N+](=O)[O-])cc2[N+](=O)[O-])CC1 | – | 20.8 µM (active) |
| O=C1NC(=O)/C(=C/c2ccc3nccnc3c2)S1 | -11.3% (inactive) | – |
| COc1cc(CNC(=O)CCCC/C=C/C(C)C)ccc1O | 7.62% (inactive) | – |

Test: Validation qHTS assay for inhibitors of Activation Induced Cytidine Deaminase (AID): UDG Counterscreen signal (AID 1347427); note: 0% is about no effect
Conditions: biochemical UDG counterscreen, fluorescence signal; series mostly up to 115 µM; activity, negative = inhibition: at the top concentration
In short: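 Counterscreen read of UDG activity (2 U/mL, 4/3x) in the FRET deamination format with AID (1 uM, 4/3x), DJC20/DJC23 substrates (250 nM, 4x), 4 h at room temperature. NaOH stop, fluorescence at 560 ex/665 em.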

| Structure (SMILES) | activity, negative = inhibition |
| --- | --- |
| O=S(=O)(c1cccc2c(I)cccc12)N1CCCNCC1 | 14.4% (inactive) |
| NC(=O)C1=CN(C2OC(COP(=O)(O)OP(=O)(O)OC[C@H]3O[C@@H](n4cnc5c(N)ncnc54)[C@H](OP(=O)(O)O)[C@@H]3O)C(O)C2O)C=CC1 (some centres not stated) | -3.86% (inactive) |
| CC12C(=O)OC(=O)C1(C)C1CCC2O1 (configuration not stated) | 14.2% (inactive) |
| CCCCCCCC/C=C\CCCCCCCC(=O)NCCO | -2.06% (inactive) |
| C[N+](C)(C)CCOP(=O)(O)OP(=O)([O-])OC[C@H]1O[C@@H](n2ccc(N)nc2=O)[C@H](O)[C@@H]1O | 11.4% (inactive) |
| CC1OC1P(=O)(O)O (configuration not stated) | -12.9% (inactive) |
| NC[C@H]1O[C@@H](n2cnc3c(N)ncnc32)[C@H](O)[C@@H]1O | 5.96% (inactive) |
| COc1ccc(/C=C/C(=O)Nc2ccccc2C(=O)O)cc1OC | -4.81% (inactive) |
| C[N+]1(C)CCC(OC(=O)C(c2ccccc2)c2ccccc2)CC1 | 12.2% (inactive) |
| CN(C)c1ccc(/C=C2\C(=O)Nc3ccccc32)cc1 | 6.7% (inactive) |
| Oc1cc(O)cc(/C=C/c2ccc(O)c(O)c2)c1 | 3.33% (inactive) |
| O=C(/C=C/c1ccc(O)cc1)c1ccc(O)cc1O | 8.86% (inactive) |
| CN1CCc2ccccc2Cc2[nH]c3ccccc3c2CC1 | 0.608% (inactive) |
| NS(=O)(=O)C#Cc1ccccc1 | 9.39% (inactive) |
| OC[C@H]1O[C@@H](n2cnc3c(NC4CCCC4)ncnc32)[C@H](O)[C@@H]1O | 12.5% (inactive) |
| Oc1cc2c(cc1O)CN(C(=S)NCCc1ccc(Cl)cc1)CCC2 | 3.25% (inactive) |
| O=C(c1cc(O)c(O)c([N+](=O)[O-])c1)c1ccccc1F | 10.8% (inactive) |
| CC(C)NC[C@H](O)COc1cccc2[nH]ccc12 | 16.5% (inactive) |
| O=C(Nc1ccccc1)c1cc([N+](=O)[O-])ccc1Cl | -5.87% (inactive) |
| O=C(O)CCCC[C@@H]1CCSS1 | 16.2% (inactive) |
| O=C1/C(=C/c2ccsc2)CC/C1=C\c1cccs1 | 10.8% (inactive) |
| O=C(O)CNC(=O)C(CS)Cc1ccccc1 (configuration not stated) | 14.5% (inactive) |
| Fc1ccc(C(OCCCc2cnc[nH]2)c2ccc(F)cc2)cc1 | -0.822% (inactive) |
| CCOC(=O)N1CCN(/[N+]([O-])=N/Oc2ccc([N+](=O)[O-])cc2[N+](=O)[O-])CC1 | 2.39% (inactive) |
| O=C1NC(=O)/C(=C/c2ccc3nccnc3c2)S1 | 4.55% (inactive) |
